Sampled rows, rich in hits. Any-hit rate of the full collection: about 20%.
HCMV inh: blocks human cytomegalovirus replication. activity change, negative = inhibition, % at 57.5 µM. AID 1259415. 410,000 tested, 4.5% active. HFF cells, HCMV-luciferase reporter, 72 h; hits give low values; in the data active = activity change below about -60%; inconclusive = no clear call, values can overlap the other calls; inactive = above about -39%; also: % is scaled to controls: 0 for no effect and ±100 for the full control effect
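Steps: HFFs plated, 16 h 37C; compounds added; HCMV-luciferase added to MOI 1 PFU/cell; 72 h 37C; OneGlo reagent, 5 min room temperature; luminescence read, normalized to controls.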
Pf growth 96h: P. falciparum growth inhibition at 96 hours; P. falciparum luciferase reporter growth, 96 h; 320,000 tested, 6.9% active; Potency, µM (titrated, usually from 28.7 µM), for inactives: top-dose activity change, negative = inhibition, actives largely listed as inhibitors; also: potency is read from the fitted curve at half-maximal effect; % is scaled to controls: 0 for no effect and ±100 for the full control effect
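Two-generation exposure (96 h) targets delayed-death phenotype. Reporter parasites carrying integrated firefly luciferase, in red cells at 2% hematocrit and 0.05% parasitemia final, kept at 37 C, 5% CO2; luminescence loss indicates inhibition.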
Pf growth 48h: P. falciparum growth inhibition at 48 hours (one generation); Potency, µM (titrated, usually from 28.7 µM), without a hit: top-dose activity change, negative = inhibition, hits mostly inhibitors; P. falciparum luciferase growth in erythrocytes, 48 h; 310,000 tested, 5.9% active; also: potency is read from the fitted curve at half-maximal effect; % is scaled to controls: 0 for no effect and ±100 for the full control effect
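Read-out is firefly luciferase luminescence from an integrated reporter in P. falciparum, so falling signal marks reduced parasite growth. Infected erythrocytes were at 2% hematocrit and 0.1% parasitemia (final) in Albumax-supplemented RPMI 1640.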
Shiga toxin inh: inhibitors of Shiga toxin in Vero cells. Vero cells, Shiga toxin protein synthesis inhibition reporter. 290,000 tested, 9.2% active. inhibition, % at 38.7 µM. AID 2315; in the data active = inhibition mostly above about 28%, no sharp cut-off; inactive = mostly below about 43%; also: 0% is about no effect
Cycloheximide cs: counter-screen for Shiga toxin inhibitors: cycloheximide protein synthesis inhibition; cell reporter, cycloheximide protein synthesis inhibition counterscreen; max response, %; 300,000 tested, 12% active; in the data active = max response mostly above about 13%, no sharp cut-off; inactive = mostly below about 14%; also: read at 38.3 µM for the half of the compounds with a filed dose; 0% is about no effect
An asterisk follows results filed as active; ? = inconclusive; . = not tested or not shown. Unless noted, calls follow the shape of the dose curve; as a rule, active = well fitted inhibition curve with a large enough effect; inconclusive = small, poorly fitted or top-dose-only effect, or another doubt; inactive = no such curve, though single readings can be large or run the other way.

SMILES	HCMV inh	Pf growth 96h	Pf growth 48h	Shiga toxin inh	Cycloheximide cs
CC(C)C(NC(=O)c1ccc(C(C)(C)C)cc1)C(=O)NCc1ccccn1 (stereo not given)	-13.7	-5.5%	?	.	.
C=CCN1C(=O)/C(=C/c2cc(C)n(-c3ccccn3)c2C)C(=O)NC1=S	65.1	29.2%	-2.8%	-10.1	-3.1
CN(Cc1ccccc1)C(=O)c1cc(-c2ccc(Br)cc2)on1	-6.4	?	15.3%	68.9*	20.7*
Cc1ccc(-c2csc3ncnc(NCCN4CCOCC4)c23)cc1	-70.3*	10.4µM*	13.1µM*	-12.5	-3.4
Cc1ccc2nsnc2c1S(=O)(=O)Nc1cccc2cccnc12	.	.	.	-8.3	8.9
Cc1cc(C)cc(NC(=O)N2CCc3ccccc3C2)c1	85.1	70.7%	61.5%	74.9*	36.4*
Cc1ccccc1OCCC(=O)Nc1ccccc1C(=O)N1CCCCC1	-11.2	33.7%	?	.	.
CCN(c1ccccc1)S(=O)(=O)c1ccc(C(=O)N(C)Cc2cccs2)cc1	-11.6	.	.	.	.
Cn1cnnc1SCc1ccc(C(=O)NN)cc1	16.1	-14.7%	7.0%	47.8	45.2*
COc1ccc(C2CC(c3cccs3)=NN2C(=O)CSc2nnnn2C)cc1OC (stereo not given)	?	11.7µM*	?	-16.3	-4.6
COc1ccc(OC)c(NC(=O)c2sc3ncnc(N4CCN(c5ccccn5)CC4)c3c2C)c1	.	?	8.28µM*	15.6	-3.2
Cc1ccnc(SCCn2c(N3CCN(C)CC3)nc3c2c(=O)[nH]c(=O)n3C)n1	.	-17.7%	13.6%	-24.4	2.0
Cc1c(Cl)cccc1NC(=O)c1ccc2c(c1)CCCN2S(C)(=O)=O	-1.5	.	.	.	.
CC1(C(=O)NS(=O)(=O)c2ccccc2Cl)CCN1C(=O)Cc1cccs1 (stereo not given)	-36.7	.	.	.	.
CCN(CC)S(=O)(=O)c1ccc(N2CCOCC2)c(NC(=O)c2cc3ccccc3oc2=O)c1	?	-6.7%	-24.7%	33.0	14.4
COc1ccc(Cl)cc1N(CC(=O)NCCSc1ccccn1)S(=O)(=O)c1ccccc1	-0.4	1.65µM*	-17.3%	-15.2	-6.5
CC(=O)Nc1cnc(-c2ccccc2O)cn1	116.2	.	.	.	.
CN(C)CCN1CCN(C(c2cc3ccccc3o2)c2nnnn2C(C)(C)C)CC1 (stereo not given)	-11.9	.	.	.	.
N#C/C(=C\c1c[nH]c2ccccc12)C(=O)NC1CCCC1	21.1	?	11.9%	41.9*	22.4*
CCOC(=O)c1[nH]c2ccc(OC)cc2c1NC(=O)c1ccccc1C(=O)O	47.4	78.3%	62.4%	63.7*	34.9*
CCN1CCN(C(=O)c2sc3nc(C)nc(N4CCC(C)CC4)c3c2C)CC1	?	?	13.1µM*	-7.3	-0.8
COc1cc(SC)ccc1C(=O)NC1CCCCC1	31.7	35.5%	-5.6%	50.7	36.1*
Cc1cccc(NC(=O)c2nc[nH]c2C(=O)NCc2ccccc2)c1	-60.5*	?	-1.3%	.	.
C=CCOc1ccc(Cl)cc1-c1noc(-c2csc([C@H]3C[C@H](O)[C@@H](CO)O3)n2)n1	27.5	.	.	.	.
O=C(NNC(=O)c1cccs1)c1ccccn1	89.4	.	.	.	.
SMILES	HCMV inh	Pf growth 96h	Pf growth 48h	Shiga toxin inh	Cycloheximide cs
COc1ccc(C(=O)c2nc3c(n2O)CCCC3)cc1OC	-0.8	-28.9%	.	-8.9	-3.7
CC(C)(C)c1ccc(C(=O)Nc2ccc(C(=O)OCc3cc(=O)n4ccsc4n3)cc2)cc1	12.9	.	.	.	.
CC(C)(C)n1nnnc1C(c1cccc(C#N)c1)N1CCCc2ccccc21 (stereo not given)	-17.1	22.9%	9.28µM*	-12.3	-1.0
COC1CCN(C(=O)c2ccc(OC3CCN(CCc4ccccc4)CC3)cc2)CC1	-22.6	?	-15.6%	-18.1	1.4
Cc1cc(C(=O)COC(=O)c2ccccc2NCCO)c(C)n1CC1CCCO1 (stereo not given)	-29.7	-56.5%	-5.7%	111.9*	88.7*
COc1ccccc1CCC(=O)N(C)C1CCCN(Cc2ccccc2F)C1 (stereo not given)	-7.0	10.4µM*	-1.8%	6.9	-0.1
CC1CCCCN1C(=O)C(=O)c1cn(CC(=O)N2CCCC2)c2ccccc12 (stereo not given)	40.6	?	-13.1%	-5.3	7.3
C=CCOC(=O)C1=C(C)NC(=O)NC1c1cn(-c2ccccc2)nc1-c1cccs1 (stereo not given)	-24.5	?	14.7µM*	-4.3	-1.5
COc1ccccc1N1CCN(C(c2ccccc2Cl)c2nnnn2C(C)(C)C)CC1 (stereo not given)	.	?	?	18.3	-3.4

Assay outcomes from PubChem BioAssay.
